# How the values were obtained:
# Test in all cases: yeast three-hybrid, YBZ-1, SC-Leu-His + 0.5 mM 3-AT, 4 days
# Conditions in all cases: tags: N-Gal4 AD-HA kept; label: inside an RPR1-promoter hybrid RNA with tandem MS2 sites; ssRNA
# PUM1 PUF domain R5-KQW = PUM1 PUF domain R5-KQW (Homo sapiens, UniProt Q14671 828-1176, C1007K;R1008Q;Q1011W)
# Outline: (§1)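 Pumilio-1 PUF domain libraries, randomized (NNK) at the three base-contacting residues of each repeat, were co-expressed with matching RNA elements from a centromeric plasmid in strain YBZ-1 (LexA–MS2 coat fusion, HIS3 reporter). Transformants were plated on SC-Leu (input) and SC-Leu-His + 0.5 mM 3-AT (selection) for four days, and repeat regions were PCR-amplified and Illumina-sequenced. The interaction score is the log2 change in variant frequency from input to selection, with pseudocount 1 where absent.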
# PUM1 PUF domain R5-WWQ = PUM1 PUF domain R5-WWQ (Homo sapiens, UniProt Q14671 828-1176, C1007W;R1008W)
# Outline: as §1
# PUM1 PUF domain R5-QAR = PUM1 PUF domain R5-QAR (Homo sapiens, UniProt Q14671 828-1176, C1007Q;R1008A;Q1011R)
# Outline: as §1
# PUM1 PUF domain R5-RCL = PUM1 PUF domain R5-RCL (Homo sapiens, UniProt Q14671 828-1176, C1007R;R1008C;Q1011L)
# PUM1 PUF domain R5-RCL, sequence (Q14671 828-1176 C1007R/R1008C/Q1011L): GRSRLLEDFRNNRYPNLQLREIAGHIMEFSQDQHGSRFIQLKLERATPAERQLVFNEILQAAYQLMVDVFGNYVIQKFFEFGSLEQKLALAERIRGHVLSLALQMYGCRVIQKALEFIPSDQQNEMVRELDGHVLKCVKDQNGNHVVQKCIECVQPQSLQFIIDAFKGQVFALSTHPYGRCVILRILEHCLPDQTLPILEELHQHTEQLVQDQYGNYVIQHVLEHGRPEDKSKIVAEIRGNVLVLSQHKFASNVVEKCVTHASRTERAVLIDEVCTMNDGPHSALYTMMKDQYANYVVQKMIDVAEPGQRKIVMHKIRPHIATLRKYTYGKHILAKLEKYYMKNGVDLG
# Outline: as §1
# PUM1 PUF domain R5-RGE = PUM1 PUF domain R5-RGE (Homo sapiens, UniProt Q14671 828-1176, C1007R;R1008G;Q1011E)
# PUM1 PUF domain R5-RGE, sequence (Q14671 828-1176 C1007R/R1008G/Q1011E): as the sequence (Q14671 828-1176 C1007R/R1008C/Q1011L) above, with C181G, L184E counted along it
# Outline: as §1
# PUM1 PUF domain R1-KWV = PUM1 PUF domain R1-KWV (Homo sapiens, UniProt Q14671 828-1176, S863K;R864W;Q867V)
# Outline: as §1
# PUM1 PUF domain R1-TGR = PUM1 PUF domain R1-TGR (Homo sapiens, UniProt Q14671 828-1176, S863T;R864G;Q867R)
# PUM1 PUF domain R1-TGR, sequence (Q14671 828-1176 S863T/R864G/Q867R): as the sequence (Q14671 828-1176 C1007R/R1008C/Q1011L) above, with S36T, R37G, Q40R, R180C, C181R, L184Q counted along it
# Outline: as §1
# PUM1 PUF domain R5-EWD = PUM1 PUF domain R5-EWD (Homo sapiens, UniProt Q14671 828-1176, C1007E;R1008W;Q1011D)
# Outline: as §1
# PUM1 PUF domain R7-QSG = PUM1 PUF domain R7-QSG (Homo sapiens, UniProt Q14671 828-1176, S1079Q;N1080S;E1083G)
# PUM1 PUF domain R7-QSG, sequence (Q14671 828-1176 S1079Q/N1080S/E1083G): as the sequence (Q14671 828-1176 C1007R/R1008C/Q1011L) above, with R180C, C181R, L184Q, S252Q, N253S, E256G counted along it
# Outline: as §1
# PUM1 PUF domain R3-YWF = PUM1 PUF domain R3-YWF (Homo sapiens, UniProt Q14671 828-1176, C935Y;R936W;Q939F)
# PUM1 PUF domain R3-YWF, sequence (Q14671 828-1176 C935Y/R936W/Q939F): as the sequence (Q14671 828-1176 C1007R/R1008C/Q1011L) above, with C108Y, R109W, Q112F, R180C, C181R, L184Q counted along it
# Outline: as §1
# PUM1 PUF domain R3-FFS = PUM1 PUF domain R3-FFS (Homo sapiens, UniProt Q14671 828-1176, C935F;R936F;Q939S)
# PUM1 PUF domain R3-FFS, sequence (Q14671 828-1176 C935F/R936F/Q939S): as the sequence (Q14671 828-1176 C1007R/R1008C/Q1011L) above, with C108F, R109F, Q112S, R180C, C181R, L184Q counted along it
# Outline: as §1
# PUM1 PUF domain R2-RKQ = PUM1 PUF domain R2-RKQ (Homo sapiens, UniProt Q14671 828-1176, N899R;Y900K)
# Outline: as §1
# PUM1 PUF domain R2-RKC = PUM1 PUF domain R2-RKC (Homo sapiens, UniProt Q14671 828-1176, N899R;Y900K;Q903C)
# PUM1 PUF domain R2-RKC, sequence (Q14671 828-1176 N899R/Y900K/Q903C): as the sequence (Q14671 828-1176 C1007R/R1008C/Q1011L) above, with N72R, Y73K, Q76C, R180C, C181R, L184Q counted along it
# Outline: as §1
# PUM1 PUF domain R6-QWL = target: T1, PUM1 PUF domain R6-QWL (Homo sapiens, UniProt Q14671 828-1176, N1043Q;Y1044W;Q1047L)
# T1 sequence: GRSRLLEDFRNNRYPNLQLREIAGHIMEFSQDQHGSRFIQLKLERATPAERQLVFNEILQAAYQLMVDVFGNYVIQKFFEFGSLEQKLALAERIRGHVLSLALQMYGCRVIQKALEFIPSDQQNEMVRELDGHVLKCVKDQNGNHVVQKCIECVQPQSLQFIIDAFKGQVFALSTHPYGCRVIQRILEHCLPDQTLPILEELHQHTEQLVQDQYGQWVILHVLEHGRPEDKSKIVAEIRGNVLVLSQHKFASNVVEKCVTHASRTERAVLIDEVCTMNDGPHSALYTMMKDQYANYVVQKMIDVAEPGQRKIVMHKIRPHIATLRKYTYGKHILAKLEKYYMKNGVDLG
# Outline: as §1
# PUM1 PUF domain R5-PHR = PUM1 PUF domain R5-PHR (Homo sapiens, UniProt Q14671 828-1176, C1007P;R1008H;Q1011R)
# Outline: as §1
# PUM1 PUF domain R4-RMS = PUM1 PUF domain R4-RMS (Homo sapiens, UniProt Q14671 828-1176, N971R;H972M;Q975S)
# Outline: as §1
# PUM1 PUF domain R3-SQQ = PUM1 PUF domain R3-SQQ (Homo sapiens, UniProt Q14671 828-1176, C935S;R936Q)
# PUM1 PUF domain R3-SQQ, sequence (Q14671 828-1176 C935S/R936Q): as the sequence (Q14671 828-1176 C1007R/R1008C/Q1011L) above, with C108S, R109Q, R180C, C181R, L184Q counted along it
# Outline: as §1
# PUM1 PUF domain R7-KPL = PUM1 PUF domain R7-KPL (Homo sapiens, UniProt Q14671 828-1176, S1079K;N1080P;E1083L)
# PUM1 PUF domain R7-KPL, sequence (Q14671 828-1176 S1079K/N1080P/E1083L): as the sequence (Q14671 828-1176 C1007R/R1008C/Q1011L) above, with R180C, C181R, L184Q, S252K, N253P, E256L counted along it
# Outline: as §1
# PUM1 PUF domain R8-GWH = PUM1 PUF domain R8-GWH (Homo sapiens, UniProt Q14671 828-1176, N1122G;Y1123W;Q1126H)
# Outline: as §1
# PUM1 PUF domain R8-HFN = PUM1 PUF domain R8-HFN (Homo sapiens, UniProt Q14671 828-1176, N1122H;Y1123F;Q1126N)
# PUM1 PUF domain R8-HFN, sequence (Q14671 828-1176 N1122H/Y1123F/Q1126N): as the sequence (Q14671 828-1176 C1007R/R1008C/Q1011L) above, with R180C, C181R, L184Q, N295H, Y296F, Q299N counted along it
# Outline: as §1
sequence,measurement,setting,value
GGCUAGAACUAGUGGAUCCCCCGGCGCCCGGCGGCUCGAGCCCGGGUAAGUGUUAAUAGUCUGCAUGCCGCCGGGCGCCAUGCCUGCAGGUCGACUCUAGAAAACAUG,binding signal,PUM1 PUF domain R5-KQW,2.43 log2 enrichment (interaction score)
same,binding signal,PUM1 PUF domain R5-WWQ,2.93 log2 enrichment (interaction score)
same,binding signal,PUM1 PUF domain R5-QAR,3.17 log2 enrichment (interaction score)
same,binding signal,PUM1 PUF domain R5-RCL,2.91 log2 enrichment (interaction score)
same,binding signal,PUM1 PUF domain R5-RGE,0.96 log2 enrichment (interaction score)
GGCUAGAACUAGUGGAUCCCCCGGCGCCCGGCGGCUCGAGCCCGGGUAAGUGUAAAUCGUCUGCAUGCCGCCGGGCGCCAUGCCUGCAGGUCGACUCUAGAAAACAUG,binding signal,PUM1 PUF domain R1-KWV,5.68 log2 enrichment (interaction score)
same,binding signal,PUM1 PUF domain R1-TGR,2.65 log2 enrichment (interaction score)
GGCUAGAACUAGUGGAUCCCCCGGCGCCCGGCGGCUCGAGCCCGGGUAAGUGUGAAUAGUCUGCAUGCCGCCGGGCGCCAUGCCUGCAGGUCGACUCUAGAAAACAUG,binding signal,PUM1 PUF domain R5-WWQ,2.01 log2 enrichment (interaction score)
same,binding signal,PUM1 PUF domain R5-EWD,2.28 log2 enrichment (interaction score)
GGCUAGAACUAGUGGAUCCCCCGGCGCCCGGCGGCUCGAGCCCGGGUAAGUUUAAAUAGUCUGCAUGCCGCCGGGCGCCAUGCCUGCAGGUCGACUCUAGAAAACAUG,binding signal,PUM1 PUF domain R7-QSG,2.85 log2 enrichment (interaction score)
GGCUAGAACUAGUGGAUCCCCCGGCGCCCGGCGGCUCGAGCCCGGGUAAGUGUAAGUAGUCUGCAUGCCGCCGGGCGCCAUGCCUGCAGGUCGACUCUAGAAAACAUG,binding signal,PUM1 PUF domain R3-YWF,3.54 log2 enrichment (interaction score)
same,binding signal,PUM1 PUF domain R3-FFS,6.93 log2 enrichment (interaction score)
GGCUAGAACUAGUGGAUCCCCCGGCGCCCGGCGGCUCGAGCCCGGGUAAGUGUAAUUAGUCUGCAUGCCGCCGGGCGCCAUGCCUGCAGGUCGACUCUAGAAAACAUG,binding signal,PUM1 PUF domain R3-FFS,5.05 log2 enrichment (interaction score)
GGCUAGAACUAGUGGAUCCCCCGGCGCCCGGCGGCUCGAGCCCGGGUAAGUGUAAAGAGUCUGCAUGCCGCCGGGCGCCAUGCCUGCAGGUCGACUCUAGAAAACAUG,binding signal,PUM1 PUF domain R2-RKQ,2.92 log2 enrichment (interaction score)
same,binding signal,PUM1 PUF domain R2-RKC,5.3 log2 enrichment (interaction score)
GGCUAGAACUAGUGGAUCCCCCGGCGCCCGGCGGCUCGAGCCCGGGUAAGUGAAAAUAGUCUGCAUGCCGCCGGGCGCCAUGCCUGCAGGUCGACUCUAGAAAACAUG,binding signal,PUM1 PUF domain R6-QWL,4.43 log2 enrichment (interaction score)
GGCUAGAACUAGUGGAUCCCCCGGCGCCCGGCGGCUCGAGCCCGGGUAAGUGUAAAUGGUCUGCAUGCCGCCGGGCGCCAUGCCUGCAGGUCGACUCUAGAAAACAUG,binding signal,PUM1 PUF domain R1-KWV,0.79 log2 enrichment (interaction score)
GGCUAGAACUAGUGGAUCCCCCGGCGCCCGGCGGCUCGAGCCCGGGUAAGUGUAAAUAGUCUGCAUGCCGCCGGGCGCCAUGCCUGCAGGUCGACUCUAGAAAACAUG,binding signal,PUM1 PUF domain R5-PHR,2.42 log2 enrichment (interaction score)
same,binding signal,PUM1 PUF domain R4-RMS,4.65 log2 enrichment (interaction score)
same,binding signal,PUM1 PUF domain R3-SQQ,2.27 log2 enrichment (interaction score)
same,binding signal,PUM1 PUF domain R3-FFS,3.99 log2 enrichment (interaction score)
GGCUAGAACUAGUGGAUCCCCCGGCGCCCGGCGGCUCGAGCCCGGGUAAGUCUAAAUAGUCUGCAUGCCGCCGGGCGCCAUGCCUGCAGGUCGACUCUAGAAAACAUG,binding signal,PUM1 PUF domain R7-KPL,2.86 log2 enrichment (interaction score)
GGCUAGAACUAGUGGAUCCCCCGGCGCCCGGCGGCUCGAGCCCGGGUAAGUGUCAAUAGUCUGCAUGCCGCCGGGCGCCAUGCCUGCAGGUCGACUCUAGAAAACAUG,binding signal,PUM1 PUF domain R5-KQW,4.59 log2 enrichment (interaction score)
same,binding signal,PUM1 PUF domain R5-QAR,4.51 log2 enrichment (interaction score)
same,binding signal,PUM1 PUF domain R5-RCL,1.64 log2 enrichment (interaction score)
same,binding signal,PUM1 PUF domain R5-RGE,2.34 log2 enrichment (interaction score)
GGCUAGAACUAGUGGAUCCCCCGGCGCCCGGCGGCUCGAGCCCGGGUAAGCGUAAAUAGUCUGCAUGCCGCCGGGCGCCAUGCCUGCAGGUCGACUCUAGAAAACAUG,binding signal,PUM1 PUF domain R8-GWH,3.5 log2 enrichment (interaction score)
same,binding signal,PUM1 PUF domain R8-HFN,3.57 log2 enrichment (interaction score)
GGCUAGAACUAGUGGAUCCCCCGGCGCCCGGCGGCUCGAGCCCGGGUAAGUGUAAAUUGUCUGCAUGCCGCCGGGCGCCAUGCCUGCAGGUCGACUCUAGAAAACAUG,binding signal,PUM1 PUF domain R1-TGR,0.64 log2 enrichment (interaction score)
